From the supplement of paper PMC12067093, “Discovery and optimisation of a covalent ligand for TRIM25 and its application to targeted protein ubiquitination” (Chemical Science, 2025)
The full data set covers some 21,000 targets. This sample favours those with the largest changes.

compound: Cc1cc(ccc1-c1ccccc1)C(=O)N1CCCN(CC1)C(=O)CCl [compound 10]; test: probe-labelled cysteine peptide fold change vs DMSO (competition) (log2 fold change); higher = less target engagement (more negative = stronger competition); conditions: 50 µM; THP-1; incubation time: 4 h
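Note: competitive profiling in live THP-1 cells: cysteine peptides tagged with an iodoacetamide desthiobiotin (IA-DTB) probe, intensity after compound treatment relative to DMSO-treated cells.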

Chain of UniProt Q96T76 (Q96T76 whole entry, looked up): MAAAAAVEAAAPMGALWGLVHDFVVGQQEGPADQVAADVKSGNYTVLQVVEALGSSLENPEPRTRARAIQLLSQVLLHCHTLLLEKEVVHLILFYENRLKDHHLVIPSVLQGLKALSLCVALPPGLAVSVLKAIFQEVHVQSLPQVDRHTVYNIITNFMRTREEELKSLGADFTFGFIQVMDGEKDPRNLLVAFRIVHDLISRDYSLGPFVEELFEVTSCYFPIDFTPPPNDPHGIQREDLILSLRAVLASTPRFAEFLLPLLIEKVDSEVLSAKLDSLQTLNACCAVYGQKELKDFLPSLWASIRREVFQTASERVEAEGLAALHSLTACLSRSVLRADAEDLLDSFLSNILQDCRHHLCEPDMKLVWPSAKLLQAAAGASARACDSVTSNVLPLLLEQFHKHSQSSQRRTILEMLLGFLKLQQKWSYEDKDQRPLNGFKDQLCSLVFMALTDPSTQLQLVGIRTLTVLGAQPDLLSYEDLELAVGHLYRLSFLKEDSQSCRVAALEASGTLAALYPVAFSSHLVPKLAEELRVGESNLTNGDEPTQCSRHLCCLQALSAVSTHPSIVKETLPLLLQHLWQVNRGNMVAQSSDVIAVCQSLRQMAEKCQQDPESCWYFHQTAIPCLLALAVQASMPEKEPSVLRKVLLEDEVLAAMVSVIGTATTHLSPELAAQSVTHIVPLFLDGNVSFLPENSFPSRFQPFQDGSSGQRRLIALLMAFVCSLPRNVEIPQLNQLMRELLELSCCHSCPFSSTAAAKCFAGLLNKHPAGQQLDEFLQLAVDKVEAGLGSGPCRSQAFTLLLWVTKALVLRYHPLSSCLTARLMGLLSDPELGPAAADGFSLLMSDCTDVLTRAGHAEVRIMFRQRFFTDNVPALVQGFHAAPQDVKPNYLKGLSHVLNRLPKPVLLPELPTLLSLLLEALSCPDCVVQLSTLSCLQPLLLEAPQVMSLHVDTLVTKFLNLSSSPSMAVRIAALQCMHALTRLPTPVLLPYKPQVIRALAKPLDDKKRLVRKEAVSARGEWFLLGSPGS
Chain of UniProt O75608 (O75608 whole entry, looked up): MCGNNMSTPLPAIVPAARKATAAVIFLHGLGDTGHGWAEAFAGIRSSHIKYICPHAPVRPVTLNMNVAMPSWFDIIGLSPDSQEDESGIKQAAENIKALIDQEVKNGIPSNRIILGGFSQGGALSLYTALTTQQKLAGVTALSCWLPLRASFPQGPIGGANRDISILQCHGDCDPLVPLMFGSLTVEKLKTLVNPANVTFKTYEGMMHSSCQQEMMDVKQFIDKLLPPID
Chain of UniProt P56192 (P56192 whole entry, looked up): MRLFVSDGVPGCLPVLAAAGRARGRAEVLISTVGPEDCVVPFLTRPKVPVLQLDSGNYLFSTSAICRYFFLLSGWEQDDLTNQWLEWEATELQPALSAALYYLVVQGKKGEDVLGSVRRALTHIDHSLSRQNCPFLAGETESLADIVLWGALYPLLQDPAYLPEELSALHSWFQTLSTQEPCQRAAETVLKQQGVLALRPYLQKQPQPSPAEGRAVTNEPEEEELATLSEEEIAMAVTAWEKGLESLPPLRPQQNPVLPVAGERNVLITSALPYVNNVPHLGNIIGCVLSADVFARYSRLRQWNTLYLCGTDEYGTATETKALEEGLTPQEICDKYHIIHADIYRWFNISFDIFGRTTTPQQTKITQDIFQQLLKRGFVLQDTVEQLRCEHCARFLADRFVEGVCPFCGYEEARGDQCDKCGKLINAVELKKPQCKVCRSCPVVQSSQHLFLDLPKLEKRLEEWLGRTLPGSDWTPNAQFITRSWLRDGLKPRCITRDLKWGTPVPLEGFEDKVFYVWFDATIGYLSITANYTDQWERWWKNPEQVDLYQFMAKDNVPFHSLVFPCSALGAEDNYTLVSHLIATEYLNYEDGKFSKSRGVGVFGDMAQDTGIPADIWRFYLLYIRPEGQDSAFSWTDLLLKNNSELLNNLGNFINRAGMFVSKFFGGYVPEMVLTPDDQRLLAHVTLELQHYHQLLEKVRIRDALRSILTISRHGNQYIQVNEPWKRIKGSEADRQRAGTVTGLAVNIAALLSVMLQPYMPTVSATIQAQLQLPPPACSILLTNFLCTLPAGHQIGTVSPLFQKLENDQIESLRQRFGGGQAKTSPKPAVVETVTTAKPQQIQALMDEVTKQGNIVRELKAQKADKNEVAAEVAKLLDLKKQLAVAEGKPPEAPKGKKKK
Chain of UniProt P45984 (P45984 whole entry, looked up): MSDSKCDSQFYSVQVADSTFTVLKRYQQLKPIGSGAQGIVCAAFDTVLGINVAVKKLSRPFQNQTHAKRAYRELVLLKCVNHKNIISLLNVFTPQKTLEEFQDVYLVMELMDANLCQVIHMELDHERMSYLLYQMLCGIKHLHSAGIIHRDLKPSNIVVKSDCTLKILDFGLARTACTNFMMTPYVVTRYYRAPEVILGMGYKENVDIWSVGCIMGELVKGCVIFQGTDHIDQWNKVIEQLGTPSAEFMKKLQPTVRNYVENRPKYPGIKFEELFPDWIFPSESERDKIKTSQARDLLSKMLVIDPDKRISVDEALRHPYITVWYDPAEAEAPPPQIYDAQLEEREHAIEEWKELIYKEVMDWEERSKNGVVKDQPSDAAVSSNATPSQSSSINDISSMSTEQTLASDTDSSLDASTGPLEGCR
Chain of UniProt Q8N1G4 (Q8N1G4 whole entry, looked up): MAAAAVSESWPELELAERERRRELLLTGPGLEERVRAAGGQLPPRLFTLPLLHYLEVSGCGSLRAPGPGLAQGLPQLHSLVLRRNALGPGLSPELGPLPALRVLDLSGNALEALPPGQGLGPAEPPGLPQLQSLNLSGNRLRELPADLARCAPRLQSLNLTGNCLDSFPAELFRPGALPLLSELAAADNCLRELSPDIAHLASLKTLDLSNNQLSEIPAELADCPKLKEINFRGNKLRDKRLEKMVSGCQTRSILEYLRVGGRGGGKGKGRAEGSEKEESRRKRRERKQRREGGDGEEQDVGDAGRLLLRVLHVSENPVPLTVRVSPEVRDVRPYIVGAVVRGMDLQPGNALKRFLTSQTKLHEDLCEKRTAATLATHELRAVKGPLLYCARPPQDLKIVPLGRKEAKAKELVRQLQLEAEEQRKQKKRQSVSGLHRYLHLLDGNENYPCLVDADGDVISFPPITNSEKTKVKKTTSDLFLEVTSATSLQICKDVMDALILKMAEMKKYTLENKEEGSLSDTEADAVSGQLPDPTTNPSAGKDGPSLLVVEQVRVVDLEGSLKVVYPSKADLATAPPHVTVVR
Chain of UniProt Q9UGP4 (Q9UGP4 whole entry, looked up): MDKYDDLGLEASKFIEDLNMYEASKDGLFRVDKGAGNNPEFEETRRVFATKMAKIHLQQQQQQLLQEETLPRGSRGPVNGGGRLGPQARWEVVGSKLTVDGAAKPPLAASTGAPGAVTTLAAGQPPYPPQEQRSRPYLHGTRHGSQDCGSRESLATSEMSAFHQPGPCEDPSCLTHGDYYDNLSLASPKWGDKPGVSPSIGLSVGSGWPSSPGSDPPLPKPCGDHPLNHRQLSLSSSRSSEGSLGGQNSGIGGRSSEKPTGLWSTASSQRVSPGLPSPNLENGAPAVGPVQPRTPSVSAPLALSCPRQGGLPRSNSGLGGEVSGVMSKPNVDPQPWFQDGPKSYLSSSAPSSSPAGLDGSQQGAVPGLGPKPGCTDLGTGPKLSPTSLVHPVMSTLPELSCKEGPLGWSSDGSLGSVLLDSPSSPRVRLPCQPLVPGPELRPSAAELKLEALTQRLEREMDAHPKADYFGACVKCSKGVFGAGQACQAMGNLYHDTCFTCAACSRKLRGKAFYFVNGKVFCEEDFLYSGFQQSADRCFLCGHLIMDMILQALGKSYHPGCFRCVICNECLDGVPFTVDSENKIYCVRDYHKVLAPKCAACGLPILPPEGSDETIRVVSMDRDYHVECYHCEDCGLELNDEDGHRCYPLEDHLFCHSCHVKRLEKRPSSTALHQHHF
Chain of UniProt Q8NHJ6 (Q8NHJ6 whole entry, looked up): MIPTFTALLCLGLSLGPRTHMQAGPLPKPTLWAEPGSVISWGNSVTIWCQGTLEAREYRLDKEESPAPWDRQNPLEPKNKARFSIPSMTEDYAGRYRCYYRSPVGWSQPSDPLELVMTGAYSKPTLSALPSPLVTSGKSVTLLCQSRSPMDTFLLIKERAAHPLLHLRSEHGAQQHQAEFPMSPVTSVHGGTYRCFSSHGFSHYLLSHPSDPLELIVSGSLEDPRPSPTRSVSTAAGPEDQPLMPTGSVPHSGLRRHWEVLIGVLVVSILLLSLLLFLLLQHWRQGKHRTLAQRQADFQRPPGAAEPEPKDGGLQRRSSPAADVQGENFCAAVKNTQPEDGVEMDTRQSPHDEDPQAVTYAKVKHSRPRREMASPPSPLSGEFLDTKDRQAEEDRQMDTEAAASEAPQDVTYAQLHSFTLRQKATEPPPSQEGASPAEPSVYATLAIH
Chain of UniProt Q9Y6C9 (Q9Y6C9 whole entry, looked up): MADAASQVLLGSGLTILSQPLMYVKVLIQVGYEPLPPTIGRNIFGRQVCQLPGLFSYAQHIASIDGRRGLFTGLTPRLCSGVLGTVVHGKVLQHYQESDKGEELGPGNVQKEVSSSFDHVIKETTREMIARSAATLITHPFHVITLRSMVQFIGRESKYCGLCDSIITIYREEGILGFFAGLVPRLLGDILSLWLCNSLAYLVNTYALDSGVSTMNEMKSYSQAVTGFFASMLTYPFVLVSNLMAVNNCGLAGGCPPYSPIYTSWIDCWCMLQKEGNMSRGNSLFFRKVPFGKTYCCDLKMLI
Chain of UniProt P48059 (P48059 whole entry, looked up): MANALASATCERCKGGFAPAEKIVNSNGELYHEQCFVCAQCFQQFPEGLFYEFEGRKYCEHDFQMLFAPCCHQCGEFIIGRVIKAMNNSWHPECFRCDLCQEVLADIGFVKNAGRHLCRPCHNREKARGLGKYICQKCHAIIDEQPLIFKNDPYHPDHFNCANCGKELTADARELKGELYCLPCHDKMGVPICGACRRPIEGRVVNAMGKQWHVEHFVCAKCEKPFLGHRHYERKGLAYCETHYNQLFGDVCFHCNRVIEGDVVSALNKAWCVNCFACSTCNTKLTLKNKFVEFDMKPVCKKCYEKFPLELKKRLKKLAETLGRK

Row | Target | probe-labelled cysteine peptide fold change
1 | MDN1_Q9NU22_2158_CLGEGGK (UniProt Q9NU22) | -1.54
2 | LYPLA1_O75608_144_LAGVTALSCWLPLR (UniProt O75608) | 0.0595
3 | MMS19_Q96T76_331_REVFQTASERVEAEGLAALHSLTACLSR (UniProt Q96T76) | 0.0397
4 | LIMD1_Q9UGP4_401_LSPTSLVHPVMSTLPELSCK (UniProt Q9UGP4) | -0.436
5 | LILRB4_Q8NHJ6_330_SSPAADVQGENFCAAVK (UniProt Q8NHJ6) | -0.214
6 | MAPK9_P45984_177_TACTNFMMTPYVVTR (UniProt P45984) | -1.64
7 | MYCBP2_O75592_3241_DTICELCGESHPYPVTYHMR (UniProt O75592) | -0.18
8 | MKS1_Q9NXB0_226_KYEHVLCTLK (UniProt Q9NXB0) | 0.305
9 | MARS_P56192_38_AEVLISTVGPEDCVVPFLTRPK (UniProt P56192) | 0.0548
10 | MMADHC_Q9H3L0_261+262_HLGFSVDDLGCCK (UniProt Q9H3L0) | -1.16
11 | MCRS1_Q96EZ8_84_CSGSEPSSSEK (UniProt Q96EZ8) | -0.104
12 | MYBBP1A_Q9BQG0_338_HYGEHVCTAK (UniProt Q9BQG0) | 0.083
13 | MTCH2_Q9Y6C9_49_QVCQLPGLFSYAQHIASIDGR (UniProt Q9Y6C9) | 0.0916
14 | MRC2_Q9UBG0_1234_TTSCDTK (UniProt Q9UBG0) | -0.499
15 | MTREX_P42285_430_KMVEEVFSNAIDCLSDEDK (UniProt P42285) | -0.485
16 | MMADHC_Q9H3L0_261_HLGFSVDDLGCCK (UniProt Q9H3L0) | -1.27
17 | LRRFIP1_Q32MZ4_456_CMVEVPQELETSTGHSLEK (UniProt Q32MZ4) | -0.23
18 | LIMS1_P48059_240+252_GLAYCETHYNQLFGDVCFHCNR (UniProt P48059) | 0.118
19 | MYBBP1A_Q9BQG0_623_SPAESCDLLGDIQTCIR (UniProt Q9BQG0) | -0.16
20 | MRPL53_Q96EL3_21_VQFCPFEK (UniProt Q96EL3) | -0.103
21 | LRRC47_Q8N1G4_367_LHEDLCEK (UniProt Q8N1G4) | -0.0285
